# Assay results published in PubChem BioAssay.
# Activity calls are given as the source filed them. Unless noted, the rule behind the calls is not given here.
# Columns and labels:
# [1] = system: Wnt5a (protein binding on small-molecule microarray); test: small molecules binding Wnt5a protein – biophysical, small-molecule microarray, 635/667 nm fluorescence, primary screen (AID 1142); conditions: 635 nm fluorescence, higher = more signal;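 note: fluorescence read at 667 nm with signal to noise per printed feature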
# [2] = ATP-based viability of Huh7 replicon cells – cell-based, CellTiter-Glo luminescence, basal, 48 h, cytotoxicity control for HCV replication inhibitor project, primary screen (AID 1143); conditions: higher = more signal, called active from +8 up or from −8 down;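 note: Huh7 hepatoma cells carrying a hepatitis C replication reporter with no stimulus; test concentration not given here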
# [3] = Pseudomonas biofilm growth suppression – PAO1 strain, BacTiter-Glo luminescence, LB-PBS, primary screen (AID 1144); conditions: P. aeruginosa PAO1 biofilm, 12 h, higher = more signal
# [4] = basal CRE-LacZ reporter activity in PC12 – cell-based, unstimulated, primary screen (AID 1145); conditions: no forskolin, luminescence, 4.5 h, higher = more signal, called active from +8 up or from −8 down
# [5] = forskolin-driven CRE-LacZ activity in PC12 – cell-based, CRE-LacZ reporter, forskolin-stimulated, primary screen (AID 1146); conditions: luminescence, 4.5 h, higher = more signal, called active from +8 up or from −8 down;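 note: PC12 cells with 6xCRE LacZ reporter stimulated by forskolin 10 µM; beta-galactosidase reporter signal reflecting CREB driven transcription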
# [6] = target: Streptavidin (Streptomyces avidinii) (UniProt P22629); test: compounds binding control protein streptavidin – biophysical, small-molecule microarray, 635/667 nm fluorescence, artefact control for SMM compound annotation, primary screen (AID 1147); conditions: higher = more signal;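 note: signal reflects streptavidin binding to arrayed compounds as a control protein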
# Streptavidin (Streptomyces avidinii), sequence (P22629 whole entry, looked up): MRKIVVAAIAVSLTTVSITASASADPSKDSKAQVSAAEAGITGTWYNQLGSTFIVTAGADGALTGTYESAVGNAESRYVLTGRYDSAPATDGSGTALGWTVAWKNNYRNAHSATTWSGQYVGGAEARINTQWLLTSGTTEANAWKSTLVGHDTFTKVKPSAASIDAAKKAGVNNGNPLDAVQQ
# [7] = probe aInhba binding on compound microarray – biochemical, small-molecule microarray, 635/667 nm fluorescence, primary screen (AID 1148); conditions: higher = more signal;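 note: score merges 667nm spot fluorescence with signal-to-noise for antibody binding to printed compounds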
# [8] = target: Torsin-1A (Homo sapiens) (UniProt O14656); test: TOR1A wild-type binding on microarray – cell lysate, small-molecule microarray, lysate, 635/667 nm, primary screen (AID 1149); conditions: COS7 hTOR1A-WT lysate, 635 nm fluorescence, higher = more signal
# Torsin-1A (Homo sapiens), sequence (O14656 whole entry, looked up): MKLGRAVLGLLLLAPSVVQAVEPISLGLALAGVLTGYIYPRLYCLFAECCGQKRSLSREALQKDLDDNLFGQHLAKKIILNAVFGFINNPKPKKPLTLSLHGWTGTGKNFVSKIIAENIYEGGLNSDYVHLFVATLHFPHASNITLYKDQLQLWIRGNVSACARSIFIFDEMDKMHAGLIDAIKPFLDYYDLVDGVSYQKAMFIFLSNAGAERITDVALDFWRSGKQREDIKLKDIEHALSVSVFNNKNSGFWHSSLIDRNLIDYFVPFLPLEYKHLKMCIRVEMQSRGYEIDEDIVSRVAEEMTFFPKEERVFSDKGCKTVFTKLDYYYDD
# [9] = target: Torsin-1A (Homo sapiens) (UniProt O14656); test: torsin A mutant lysate binding on microarrays – cell lysate, small-molecule microarray, COS7 lysate, 635/667 nm fluorescence, primary screen (AID 1150); conditions: COS7 hTOR1A mutant lysate, 635 nm fluorescence, higher = more signal;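 note: score pools 667 nm emission and signal to noise measuring lysate protein binding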
# [10] = system: Sonic hedgehog protein (Shh); test: Sonic hedgehog microarray binding compounds – biochemical, small-molecule microarray, 635/667 nm fluorescence, primary screen (AID 1151); conditions: 635 nm fluorescence, higher = more signal;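 note: Shh protein binding to compounds spotted on small-molecule microarray slides; score combines spot fluorescence intensity with signal-to-noise across triplicate slides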
# [11] = optical density shifts of acrAB sulA E. coli – strain DRC41, OD650, 48 h, E. coli filamentation inducer project, primary screen (AID 1152); conditions: higher = more signal, called active from +8 up or from −8 down;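 note: E. coli MC1000 strain DRC41 lacking acrAB efflux pump and sulA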
# [12] = probe aLefty1 binding on compound microarray – biochemical, small-molecule microarray, 635/667 nm fluorescence, primary screen (AID 1153); conditions: higher = more signal;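 note: score merges spot fluorescence with signal-to-noise ratio from the scanned slide images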
# [13] = plasmodial surface anion channel blockers, osmotic lysis – cell-based, P. falciparum Indochina, OD700, 1 h, primary screen (AID 1154); conditions: P. falciparum Indochina infected RBC osmotic lysis, higher = more signal, called active from +8 up or from −8 down
# [14] = plasmodial surface anion channel blockers, osmotic lysis – cell-based, P. falciparum Indochina, OD700, 2 h, primary screen (AID 1155);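 note: lysis reports solute entry through the parasite surface anion channel PSAC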; conditions: P. falciparum Indochina infected erythrocytes, higher = more signal, called active from +8 up or from −8 down
# [15] = changes in parasitized red cell lysis, either direction – P. falciparum Indochina, OD700, 3 h, PSAC antagonist project, primary screen (AID 1156); conditions: P. falciparum-infected erythrocytes, osmotic lysis, higher = more signal, called active from +8 up or from −8 down
# [16] = plasmodial surface anion channel blockers, osmotic lysis – cell-based, P. falciparum Indochina, OD700, 18 h, primary screen (AID 1157); conditions: P. falciparum Indochina infected erythrocytes, osmotic lysis OD700, 18 h; higher = more signal, called active from +8 up or from −8 down
# [17] = S6 kinase pathway phospho-S6 level changes – cell-based, A549, cytoblot, luminescence, serum-stimulated, primary screen (AID 1158); conditions: 5 h, higher = more signal;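 note: serum-stimulated A549 lung adenocarcinoma cells; signal is phosphorylated S6 detected by cytoblot immunostaining with HRP secondary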
# [18] = target: NADPH oxidase 2 (Homo sapiens) (UniProt P04839); test: compounds shifting NOX2 Amplex Red fluorescence – cell-based, HEK293-NOX2, PMA-stimulated, NOX inhibitor project, primary screen (AID 1159); conditions: 45 min, higher = more signal, called active from +8 up or from −8 down; note: test concentration not given here
# NADPH oxidase 2 (Homo sapiens), sequence (P04839 whole entry, looked up): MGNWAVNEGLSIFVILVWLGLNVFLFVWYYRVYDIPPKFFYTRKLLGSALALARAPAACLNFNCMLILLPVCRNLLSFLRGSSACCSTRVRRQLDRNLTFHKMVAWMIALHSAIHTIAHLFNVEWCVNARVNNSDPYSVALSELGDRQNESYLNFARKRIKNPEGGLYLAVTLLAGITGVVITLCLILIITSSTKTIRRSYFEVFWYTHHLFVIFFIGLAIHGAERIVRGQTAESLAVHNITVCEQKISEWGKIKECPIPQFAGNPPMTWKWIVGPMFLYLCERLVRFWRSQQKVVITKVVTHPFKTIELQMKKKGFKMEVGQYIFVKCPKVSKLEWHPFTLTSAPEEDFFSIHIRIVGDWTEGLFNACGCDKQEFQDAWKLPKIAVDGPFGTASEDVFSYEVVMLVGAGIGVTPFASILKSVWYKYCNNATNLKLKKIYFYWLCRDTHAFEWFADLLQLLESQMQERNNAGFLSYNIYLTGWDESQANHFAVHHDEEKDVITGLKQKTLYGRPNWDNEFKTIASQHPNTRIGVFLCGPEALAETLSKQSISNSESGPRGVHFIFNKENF
# [19] = target: NADPH oxidase 4 (Homo sapiens) (UniProt Q9NPH5); test: compounds shifting NOX4 Amplex Red fluorescence – cell-based, HEK293-NOX4, tetracycline-induced, NOX inhibitor project, primary screen (AID 1160); conditions: HEK293-NOX4, Amplex Red H2O2 fluorescence, 45 min; higher = more signal, called active from +8 up or from −8 down
# NADPH oxidase 4 (Homo sapiens), sequence (Q9NPH5 whole entry, looked up): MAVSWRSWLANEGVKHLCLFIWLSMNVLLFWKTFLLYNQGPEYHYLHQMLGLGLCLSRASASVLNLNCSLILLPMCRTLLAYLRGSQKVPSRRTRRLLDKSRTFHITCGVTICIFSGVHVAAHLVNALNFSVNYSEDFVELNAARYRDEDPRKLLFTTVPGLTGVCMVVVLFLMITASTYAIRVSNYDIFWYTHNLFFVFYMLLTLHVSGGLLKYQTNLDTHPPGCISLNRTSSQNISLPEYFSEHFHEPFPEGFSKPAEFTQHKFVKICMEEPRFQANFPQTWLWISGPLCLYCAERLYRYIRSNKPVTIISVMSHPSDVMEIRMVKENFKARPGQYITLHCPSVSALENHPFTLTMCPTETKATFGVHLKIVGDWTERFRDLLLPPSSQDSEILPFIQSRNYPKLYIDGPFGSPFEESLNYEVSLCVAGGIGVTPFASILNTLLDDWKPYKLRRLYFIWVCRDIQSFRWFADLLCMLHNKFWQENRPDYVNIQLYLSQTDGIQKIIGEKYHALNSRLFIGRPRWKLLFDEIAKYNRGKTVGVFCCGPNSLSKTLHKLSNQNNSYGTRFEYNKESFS
# [20] = target: NADPH oxidase 5 (Homo sapiens) (UniProt Q96PH1); test: compounds shifting NOX5 Amplex Red fluorescence – cell-based, HEK293-NOX5, NOX inhibitor project, primary screen (AID 1161); conditions: HEK293-NOX5, ionomycin, 45 min, higher = more signal
# NADPH oxidase 5 (Homo sapiens), sequence (Q96PH1 whole entry, looked up): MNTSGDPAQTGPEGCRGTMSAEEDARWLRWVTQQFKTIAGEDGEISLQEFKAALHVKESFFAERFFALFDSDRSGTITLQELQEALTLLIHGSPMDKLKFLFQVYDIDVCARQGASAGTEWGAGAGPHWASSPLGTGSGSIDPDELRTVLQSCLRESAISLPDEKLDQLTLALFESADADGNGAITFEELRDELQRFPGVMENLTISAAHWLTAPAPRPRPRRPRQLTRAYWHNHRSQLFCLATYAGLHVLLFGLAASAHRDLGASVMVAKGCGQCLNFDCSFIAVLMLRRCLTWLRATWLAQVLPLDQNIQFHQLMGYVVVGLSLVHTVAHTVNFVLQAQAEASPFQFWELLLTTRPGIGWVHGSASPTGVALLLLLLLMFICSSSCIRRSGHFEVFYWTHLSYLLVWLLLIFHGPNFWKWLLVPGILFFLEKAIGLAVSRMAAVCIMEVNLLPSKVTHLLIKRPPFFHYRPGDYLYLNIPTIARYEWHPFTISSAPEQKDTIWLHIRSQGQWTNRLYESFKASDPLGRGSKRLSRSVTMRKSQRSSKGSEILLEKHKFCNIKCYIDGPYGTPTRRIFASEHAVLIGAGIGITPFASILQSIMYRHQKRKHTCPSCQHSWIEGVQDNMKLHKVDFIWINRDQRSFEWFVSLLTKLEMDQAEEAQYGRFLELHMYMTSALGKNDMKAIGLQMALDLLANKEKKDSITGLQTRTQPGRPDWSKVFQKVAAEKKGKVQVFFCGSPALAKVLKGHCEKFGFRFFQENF
SMILES,composite z-score [1],z-score [2],z-score [3],z-score [4],z-score [5],composite z-score [6],composite z-score [7],composite z-score [8],composite z-score [9],composite z-score [10],z-score [11],composite z-score [12],z-score [13],z-score [14],z-score [15],z-score [16],z-score [17],z-score [18],z-score [19],z-score [20]
COc1c(C)cc(-c2cc3c(c(Cc4ccccc4)n2)[Si](C(C)C)(C(C)C)OC3)cc1C,0.0025,0.428 (inactive),0.602 (inactive),-0.0848 (inactive),-0.47 (inactive),0.169,-0.128,-0.0914,-0.105,0.513,-1.01 (inactive),0.0004,0.613 (inactive),-0.172 (inactive),0.249 (inactive),0.189 (inactive),-0.671,-0.233 (inactive),0.243 (inactive),0.152
O=c1cccc(-c2cccc(Cl)c2)o1,0.0303,-1.07 (inactive),0.96 (inactive),0.631 (inactive),-1.05 (inactive),0.244,0.0047,0.34,0.617,-0.215,0.457 (inactive),-0.0057,25.8 (active),10.2 (active),-0.51 (inactive),1.27 (inactive),-0.717,-0.16 (inactive),-1.92 (inactive),-0.541
COC(=O)[C@@]1(Cc2ccc(F)cc2)[C@H]2c3cc(C(=O)N4CCCC4)n(CCF)c3C[C@H]2CN1C(=O)c1ccccc1,1.5,-2.28 (inactive),-0.603 (inactive),0.952 (inactive),1.33 (inactive),1.99,1.66,0.103,1.07,-0.462,-0.379 (inactive),2.02,6.17 (inactive),0.237 (inactive),0.423 (inactive),0.715 (inactive),0.563,0.6 (inactive),-0.248 (inactive),-0.159
CC(C)N1C(=O)[C@@]2(c3ccc([N+](=O)[O-])cc3)CC(=O)N(C3CCCCC3)[C@@H]2c2ccc(CO)cc21,-0.0311,-0.311 (inactive),-1.16 (inactive),-0.464 (inactive),-0.144 (inactive),-0.196,-0.045,-0.36,-0.123,1.02,0.0586 (inactive),-0.672,-0.716 (inactive),-0.465 (inactive),-0.393 (inactive),-0.334 (inactive),0.254,-0.898 (inactive),-0.363 (inactive),-0.316
